# Reference: the supplement of paper PMC3414501
# Counter-ions that a name gives are not always drawn.
# Test system: S. cerevisiae SK1 pCDA2-eGFP (USY613), sporulating
# Experiment: CDA2-GFP sporulation assay sensitivity score (z-score vs DMSO controls); higher = stronger inhibition of sporulation, active = hit call of the paper
# 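Further: active if sensitivity score above 5.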
row,Compound,CDA2-GFP sporulation assay sensitivity score
1,"CC(C)[C@H](N)C(=O)OCCOCn1cnc2c(=O)nc(N)[nH]c21 [Valaciclovir hydrochloride] (stock concentration (mM, diluted 1:100): 9)",0.8 (inactive)
2,"COc1cc(N)c(Cl)cc1C(=O)NC1CCN(CCCOc2ccc(F)cc2)CC1OC (centres undefined) [Cisapride] (stock concentration (mM, diluted 1:100): 10.5)",0.78 (inactive)
3,"CCC(C)n1ncn(-c2ccc(N3CCN(c4ccc(OCC5COC(Cn6cncn6)(c6ccc(Cl)cc6Cl)O5)cc4)CC3)cc2)c1=O (centres undefined) [Itraconazole] (stock concentration (mM, diluted 1:100): 10.1)",0.16 (inactive)
4,"CN1CCN(C2=Nc3cc(F)ccc3Cc3ccccc32)CC1 [Fluperlapine] (stock concentration (mM, diluted 1:100): 10)",17.9 (active)
5,"CCOC(=O)C1=C(C)NC(C)=C(C(=O)OCC)C1c1ccccc1/C=C/C(=O)OC(C)(C)C [Lacidipine] (stock concentration (mM, diluted 1:100): 10)",6.44 (inactive)
6,"CC(C)[C@H]1CC[C@H](C(=O)N[C@H](Cc2ccccc2)C(=O)O)CC1 [Nateglinide] (stock concentration (mM, diluted 1:100): 10)",0.06 (inactive)
7,"CN(C)CC[C@@H](c1ccc(Br)cc1)c1ccccn1 [Dexbrompheniramine maleate] (stock concentration (mM, diluted 1:100): 7.3)",-1.63 (inactive)
8,"CCCCCNC(=N)N/N=C/c1c[nH]c2ccc(OC)cc12 [Tegaserod maleate] (stock concentration (mM, diluted 1:100): 7.2)",-3.28 (inactive)
9,"C[C@H]1COc2c(C3(N)CC3)c(F)cc3c(=O)c(C(=O)O)cn1c23 [Pazufloxacin] (stock concentration (mM, diluted 1:100): 10)",0.17 (inactive)
10,"COc1ccc2cc([C@H](C)C(=O)O)ccc2c1 [Naproxen sodium] (stock concentration (mM, diluted 1:100): 10)",1.69 (inactive)
11,"O=C(NCCN1CCOCC1)c1ccc(Cl)cc1 [Moclobemide] (stock concentration (mM, diluted 1:100): 10)",0.72 (inactive)
12,"CN1CCN(CCCN2c3ccccc3Sc3ccc(C(F)(F)F)cc32)CC1 [Trifluoperazine dihydrochloride] (stock concentration (mM, diluted 1:100): 10)",-0.39 (inactive)
13,"OCCN1C[C@H](O)[C@@H](O)[C@H](O)[C@H]1CO [Miglitol] (stock concentration (mM, diluted 1:100): 10)",1.46 (inactive)
14,"C[C@H](N[C@@H](CCc1ccccc1)C(=O)O)C(=O)N1CCC[C@H]1C(=O)O [Enalaprilat] (stock concentration (mM, diluted 1:100): 10)",1.04 (inactive)
15,"CCN(CC)C(=S)SSC(=S)N(CC)CC [Tetraethylthiuram disulfide] (stock concentration (mM, diluted 1:100): 10)",-1.5 (inactive)

# Test system: S. cerevisiae NKY1551 his4x/his4B, sporulating
# Experiment: HIS4 meiotic recombination assay sensitivity score (z-score vs DMSO controls); higher = stronger inhibition of sporulation/recombination, active = hit call of the paper
row,Compound,HIS4 meiotic recombination assay sensitivity score
1,"CNC(=C[N+](=O)[O-])NCCSCc1csc(CN(C)C)n1 [Nizatidine] (stock concentration (mM, diluted 1:100): 10)",-0.53 (inactive)
2,"COCCOC(=O)C1=C(C)NC(C)=C(C(=O)OC(C)C)C1c1cccc([N+](=O)[O-])c1 (centres undefined) [Nimodipine] (stock concentration (mM, diluted 1:100): 10)",4.27 (inactive)
3,"CC(=O)OCC(=O)NCCCOc1cccc(CN2CCCCC2)c1 [Roxatidine acetate hydrochloride] (stock concentration (mM, diluted 1:100): 9.1)",-1.59 (inactive)
4,"CC(C)(C)C(O)/C=C/c1ccc2c(c1)OCO2 (centres undefined) [Stiripentol] (stock concentration (mM, diluted 1:100): 10)",1.81 (inactive)
5,"CN1CCCC(n2nc(Cc3ccc(Cl)cc3)c3ccccc3c2=O)CC1 (centres undefined) [Azelastine hydrochloride] (stock concentration (mM, diluted 1:100): 9.1)",10.7 (active)
6,"COc1ccc(CC(C)NCC(O)c2ccc(O)c(NC=O)c2)cc1 (centres undefined) [Formoterol fumarate dihydrate] (stock concentration (mM, diluted 1:100): 7)",-1.68 (inactive)
7,"CCN(CC)CC(=O)Nc1c(C)cccc1C [Lidocaine] (stock concentration (mM, diluted 1:100): 9.6)",-2.75 (inactive)
8,"Clc1cccc(Cl)c1NC1=NCCN1 [Clonidine] (stock concentration (mM, diluted 1:100): 10)",-0.25 (inactive)
9,"COc1cc2nc(N3CCN(C(=O)C4CCCO4)CC3)nc(N)c2cc1OC (centres undefined) [Terazosin] (stock concentration (mM, diluted 1:100): 9.5)",0.92 (inactive)
10,"CN[C@H]1CC[C@@H](c2ccc(Cl)c(Cl)c2)c2ccccc21 [Sertraline] (stock concentration (mM, diluted 1:100): 9)",-0.61 (inactive)
11,"COc1ccc2[nH]c([S+]([O-])Cc3ncc(C)c(OC)c3C)nc2c1 (centres undefined) [Omeprazole] (stock concentration (mM, diluted 1:100): 10)",-1.05 (inactive)
12,"Cc1cccc(Nc2ccncc2S(=O)(=O)NC(=O)NC(C)C)c1 [Torasemide] (stock concentration (mM, diluted 1:100): 9.9)",0.74 (inactive)
13,"CN(C)CCC[C@@]1(c2ccc(F)cc2)OCc2cc(C#N)ccc21 [Escitalopram oxalate] (stock concentration (mM, diluted 1:100): 7.9)",6.6 (active)
14,"O=C1c2c(O)cc(O)cc2OC(c2ccc(O)c(O)c2)C1O (centres undefined) [Taxifolin] (stock concentration (mM, diluted 1:100): 10.1)",-0.52 (inactive)
15,"OCCN1CCN(CCCN2c3ccccc3Sc3ccc(C(F)(F)F)cc32)CC1 [Fluphenazine hydrochloride] (stock concentration (mM, diluted 1:100): 10)",7.55 (active)
16,"COc1cc(/C=C/c2ccc(O)cc2)cc(OC)c1 [Pterostilbene] (stock concentration (mM, diluted 1:100): 10)",-0.31 (inactive)
17,"c1ccc(-c2ccc(C(c3ccccc3)n3ccnc3)cc2)cc1 (centres undefined) [Bifonazole] (stock concentration (mM, diluted 1:100): 10)",-0.93 (inactive)
18,"C[C@@H]1C[C@H]2[C@@H]3CCC4=CC(=O)C=C[C@]4(C)[C@@]3(F)[C@@H](O)C[C@]2(C)[C@H]1C(=O)CO [Desoximetasone] (stock concentration (mM, diluted 1:100): 10)",-1.12 (inactive)
19,"CO[C@H]1O[C@@H]2O[C@@]3(C)CC[C@H]4[C@H](C)CC[C@@H]([C@H]1C)[C@@]24OO3 [Artemether] (stock concentration (mM, diluted 1:100): 10)",-0.64 (inactive)
20,"O=C1[C@H]2CCCC[C@H]2C(=O)N1CCCCN1CCN(c2nsc3ccccc23)CC1 [Perospirone hydrochloride] (stock concentration (mM, diluted 1:100): 9.4)",-2.62 (inactive)
21,"CCN1CCC[C@H]1CNC(=O)c1cc(S(N)(=O)=O)ccc1OC [Levosulpiride] (stock concentration (mM, diluted 1:100): 10)",0.77 (inactive)
22,"CC(C)[C@H](N)C(=O)OCCOCn1cnc2c(=O)nc(N)[nH]c21 [Valaciclovir hydrochloride] (stock concentration (mM, diluted 1:100): 9)",0.04 (inactive)
23,"COc1cc(N)c(Cl)cc1C(=O)NC1CCN(CCCOc2ccc(F)cc2)CC1OC (centres undefined) [Cisapride] (stock concentration (mM, diluted 1:100): 10.5)",-0.37 (inactive)
24,"CCC(C)n1ncn(-c2ccc(N3CCN(c4ccc(OCC5COC(Cn6cncn6)(c6ccc(Cl)cc6Cl)O5)cc4)CC3)cc2)c1=O (centres undefined) [Itraconazole] (stock concentration (mM, diluted 1:100): 10.1)",-1.94 (inactive)
25,"CN1CCN(C2=Nc3cc(F)ccc3Cc3ccccc32)CC1 [Fluperlapine] (stock concentration (mM, diluted 1:100): 10)",-1.76 (inactive)
26,"CCOC(=O)C1=C(C)NC(C)=C(C(=O)OCC)C1c1ccccc1/C=C/C(=O)OC(C)(C)C [Lacidipine] (stock concentration (mM, diluted 1:100): 10)",0.32 (inactive)
27,"CC(C)[C@H]1CC[C@H](C(=O)N[C@H](Cc2ccccc2)C(=O)O)CC1 [Nateglinide] (stock concentration (mM, diluted 1:100): 10)",-0.37 (inactive)
28,"CN(C)CC[C@@H](c1ccc(Br)cc1)c1ccccn1 [Dexbrompheniramine maleate] (stock concentration (mM, diluted 1:100): 7.3)",7.19 (active)
29,"CCCCCNC(=N)N/N=C/c1c[nH]c2ccc(OC)cc12 [Tegaserod maleate] (stock concentration (mM, diluted 1:100): 7.2)",-0.84 (inactive)
